These results are taken from ChEMBL document CHEMBL4513216, “Probing the Open Global Health Chemical Diversity Library for Multistage-Active Starting Points for Next-Generation Antimalarials” (ACS Infect Dis, 2020).

Structures are written as SMILES. The campaign covered roughly 69,000 compounds. About 8,600 (12%) showed an effect of 50% or more. What follows is part of a selection rich in strong results, with near analogues and random picks from the rest.

In this experiment the test system is Plasmodium berghei. As to the kind of experiment: Screen against P. berghei liver stage (PbLuc), transformed with Luciferase, at 10uM. Format: functional, HepG2. As to conditions: tested at 10 uM.
Turning to `CC(C)C(=O)Nc1ccc(C(O)Cn2nc(-c3cccs3)oc2=O)cc1` (stereo not drawn), the INHIBITION is listed as 8.9%.
On to `CCC(C)N(Cc1sccc1C)C(=O)c1ccc(S(C)(=O)=O)cc1` (stereo not drawn), for which the INHIBITION came out at 20.3%.
The same measure for `CN1CCc2c(c(COc3cncnc3)nn2CC2CC2)C1`: 24.6%; for `COc1ccccc1C1CNCCN1C(=O)c1ccc(F)cc1` (stereo not drawn): 15.5%.
With `Cc1noc(C)c1C1CCCN1C(=O)CN1C(=O)OC(C)(C)C1=O` (stereo not drawn), the INHIBITION amounted to 40.7%.
The same measure for `CN1CCC(N2CC[C@H](c3nc4ccc(C(F)(F)F)cc4[nH]3)C2)CC1`: 24.3%; for `CCC(C)(COc1ncccc1Cl)NCC(=O)Nc1ccc(Br)cn1` (stereo not drawn): 36.5%; for `C=C(C)COc1cccc(C(=O)N2CCC(O)(c3ccccc3)CC2)c1`: 65.6%.
The same measure for `COc1ccccc1C1(CNCc2cccc(C#N)c2)CCOCC1`: 20.9%.
The same measure for `N#Cc1cccc(CN2CCC3(CC(C(=O)NCC4CC4)=NO3)C2)c1` (stereo not drawn): 52%.
For `C[C@@H]1CN(S(=O)(=O)c2ccc(F)cc2Cl)C[C@]1(C)O`, the INHIBITION was 5.94%.
The result for `COc1cccc2cc(CNC(=O)N3CCOC(C)(C)C3)oc12` reads 33.8%.
The same measure for `c1cnc(N2CCC3(CCN(Cc4cccnc4)CC3)CC2)nc1`: 61.4%; for `CCOc1ccc(C(=O)N2C[C@@H]3CC[C@H]2CN(C)C3)cc1OCC`: 28%.
The result for `CC(C)c1nc2n(n1)CC(NCc1cc3ccccc3o1)CC2` (stereo not drawn) reads 43.2%; that for `CCCN1CCC(CNC(=O)N2CCCC2c2c(C)n[nH]c2C)CC1` (stereo not drawn), 24.3%.
`CN1CC(=O)N(c2ccccc2)CC12CCN(Cc1cccnc1)C2` (stereo not drawn): the INHIBITION was 8.47%.
The same measure for `COCCCNC(=O)Cn1c(C)cc(=O)n2nc(-c3cccs3)nc12`: 49.1%.
The same measure for `Cc1cc(NC(C)Cn2cccn2)n2nccc2n1` (stereo not drawn): 33%; for `CC(C)c1noc(CS(=O)(=O)CC(=O)NCc2ccccc2)n1`: 10.6%; for `CCN1CCOCC12CCN(c1nccs1)CC2`: 54.8%.
Regarding `CC(C)(C)c1n[nH]c(C2CN(Cc3nnc(C4CC4)o3)CCO2)n1` (stereo not drawn), the INHIBITION was -3.2%.
In the case of `CS(=O)(=O)N1CCCC1CS(=O)(=O)c1ccccc1` (stereo not drawn), the INHIBITION is reported as 66.9%.
Take `O=C(CN(Cc1ccco1)C1CC1)N1CCCCCC1`: the INHIBITION is -8.11%.
The result for `CN(C)CCN1CCO[C@@H]2CCN(C(=O)c3cccn3C)CC[C@H]21` reads -16.2%; that for `Cc1nnc([C@@]23CCO[C@@H]2CCN(S(=O)(=O)c2ccccc2)C3)o1`, 61.1%.
Regarding `c1cc(CNCC2OCCc3cn(CC4CCOCC4)nc32)ccn1` (stereo not drawn), the INHIBITION is recorded as 19.9%.
The same measure for `CCc1nn(C)c(Cl)c1CN1CCN(c2nc(C(N)=O)cs2)CC1`: 24.1%; for `Cc1ccccc1CC1(C(=O)O)CCCN(c2ncccn2)C1` (stereo not drawn): 8.64%.
Take `CC(C)NC(=O)CC1COC2(CCN(Cc3cccnc3)CC2)C1` (stereo not drawn): the INHIBITION turned out to be 13.7%.
The same measure for `COCCN1CCO[C@H]2CCN(C(=O)c3ccnnc3)CC[C@@H]21`: 55.6%.
The result for `O=C(CN1CCCC(O)C1)NC(=O)NCc1cccs1` (stereo not drawn) reads 43.4%; that for `CN(C)[C@@H]1CN(Cc2ccccc2O)C[C@H]1c1cn(C)c2ccccc12`, 49.5%.
The result for `CCn1cc(CN(C)S(=O)(=O)c2cnn(C)c2)cn1` reads 7.66%; that for `COc1cc(C(=O)NS(=O)(=O)c2cccc(C#N)c2)cc(Cl)c1OC`, -5.25%; that for `CCc1ccccc1C(=O)N1CCCC1CC(=O)c1cnn(C)c1` (stereo not drawn), 30.6%.
Consider `COc1ccc(OCCN(C)Cc2nc3c(cnn3C)c(=O)[nH]2)cc1`, for which the INHIBITION is given as 38.8%.
The same measure for `Cc1nc(C2CCCN2Cc2cc(Cl)c3c(c2)OCCCO3)no1` (stereo not drawn): 52.2%; for `COc1ccc(OC)c(C2c3c(n[nH]c3C)N=C3COC(=O)C32)c1` (stereo not drawn): -15%; for `O=C(c1cc(-c2cccs2)nc2ccccc12)N1CCN(CCO)CC1`: 68.4%.
The result for `CCCN1CCN(Cc2cccc(OC(C)C)c2)[C@H]2CS(=O)(=O)C[C@H]21` reads 40.1%.
Consider `Cc1ccc(C(=O)N2CCC3(CC2)CN(c2ccccn2)CCO3)cc1`, for which the INHIBITION is recorded as 49.7%.
For `COc1ccc(CN2C[C@@H]3COC[C@]3(CN(C)C)C2)cc1`, the INHIBITION was 20.5%.
The result for `O=C(c1cocn1)N1C[C@@H]2CN(CC3CC3)CCO[C@@H]2C1` reads 6.83%; that for `CC(C)c1ccc(OCCNC(=O)CN2CCN(C)CC2C)cc1` (stereo not drawn), 32.7%.
The same measure for `Cc1cc(O)n(-c2ccc3nnc(C)n3n2)n1`: 6.83%.
The same measure for `CC(C)C1CN(c2cccc(C#N)n2)CCCN1CC1CC1` (stereo not drawn): 33.9%; for `Cn1cc(-c2nnn3c2COC(CNCc2cccnc2)C3)cn1` (stereo not drawn): 27.4%.
With `CN1CCN(Cc2ccc(-c3ccc(C(N)=O)cc3)nc2)CC1`, the INHIBITION was 24.2%.
On to `CC1(c2ccc(Br)cc2)CC(=O)N(CCC#N)C1=O` (stereo not drawn), for which the INHIBITION is reported as -12.2%.
The same measure for `O=C(c1nn[nH]c1Nc1cccc(Cl)c1)N1CCSCC1`: 8.38%.
In the case of `CC(C)NC(=O)N(Cc1cc(O)nc2ccccc12)C(C)C`, the INHIBITION is -10.3%.
With `N#Cc1ccnc(N2CCC(NCCN3CCOCC3)CC2)c1`, the INHIBITION was determined as 66.5%.
